Experimental data as given in PubChem BioAssay AID624168 (Sanford-Burnham Center for Chemical Genomics, 2012).
The whole screen tested about 360,000 compounds, of which about 800 (0.22%) were called active. Only a selection was taken, and actives are over-represented in it overall. Unmarked numbers belong to inactive results.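 Rule for the calls: active = activation of at least 8% versus controls, or a plate z-score of at least 8; inactive = the rest.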

Assay: activators of alpha-DG glycosylation, primary screen, uHTS, Pro5-aDG cells, AlphaScreen (AID 624168);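 note: Pro5 are CHO cells carrying HIG-tagged alpha-DG that lacks glycosylation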
Conditions: alpha-DG glycosylation AlphaScreen (IIH6), at 10 µM, active compounds read high, 0% Pro5, 100% B10-LARGE cell signal

SMILES | activation
Cc1ccc(NC(=O)CN(C)CC(=O)Nc2cccc(F)c2)cc1[N+](=O)[O-] | 10% (active)
O=C(c1ccc(N2CCCC2=O)cc1)N1CCN(c2ccc(C(F)(F)F)cc2[N+](=O)[O-])CC1 | 7% (active)
O=C1OCCOC2CCCc3oc(-c4ccccc4)c1c32 (configuration not stated) | 0.5%
CCOC(=O)C1(CCOC)CCN(Cc2cc3ccccc3s2)CC1 | 2% (active)
CC(C)N(C(=O)CSc1nc(COc2ccccc2)nc2ccccc12)C(C)C | 0.2%
O=C(COc1cccc(Cl)c1)NCc1ccccc1 | 0.1%
CCOC(=O)c1cc2sccc2n1Cc1ccc(C#N)cc1 | 0%
O=S(=O)(c1ccc(Br)cc1)N1CCC(c2nc3ccccc3[nH]2)CC1 | 0.7%
O=C(CN1CCCCC1)NC(=O)Nc1ccccc1F | 0%
CC(C)C(=O)NCC(c1cccs1)S(=O)(=O)c1ccc(F)cc1 (configuration not stated) | 6.9% (active)
Nc1cccnc1Sc1ccccc1 | 0%
Cc1nn(-c2ccccc2)c2c1C(c1cccc([N+](=O)[O-])c1)N(c1ccccc1)C(=O)N2 (configuration not stated) | -0.2%
Cc1ccc(CSc2ccc(S(=O)(=O)N3CCCCC3)cn2)cc1 | 0.2%
CCn1cc(CN2CCC(C(=O)Nc3cccc(-c4cccc(Cl)c4)c3)CC2)c(C)n1 | 7.1% (active)
CC(OC(=O)C1CC(=O)N(Cc2ccccc2)C1)C(=O)Nc1ccccc1[N+](=O)[O-] (configuration not stated) | 0.2%
CCCN(CCC)C(=O)C1c2ccccc2Oc2ccccc21 | 0.2%
CN1CCN(S(=O)(=O)c2cccc(C(=O)Nc3cccc(S(N)(=O)=O)c3)c2)CC1 | -0.1%
CCOC(=O)C1(CCOc2ccccc2)CCN(C(=O)c2cncs2)CC1 | 0.1%
O=C(Nc1cccc(-c2cccc(Cl)c2)c1)C1CCN(C2CCC2)CC1 | 1.9%
O=C(c1ccc(F)cc1)C1CCN(Cc2cn[nH]c2-c2ccccc2)CC1 | -0.1%
COc1ccc(CC(NC(C)=O)C(=O)NC2CCN(C(=O)c3ccc(OC)c(OC)c3)CC2)cc1OC (configuration not stated) | -0.3%
O=C(Nc1nnc(-c2ccccc2)o1)c1cccc(S(=O)(=O)N2CCOCC2)c1 | 0.3%
O=C(NCc1cccs1)C(=O)NCC1OCCCN1S(=O)(=O)c1ccc(F)cc1 (configuration not stated) | 0%
COCCn1c(SCC(=O)c2[nH]c(C)c(C(C)=O)c2C)nc2ccccc2c1=O | 0%
CCc1[nH]nc(C(=O)N2CCCC(CNS(=O)(=O)c3cccs3)C2)c1C (configuration not stated) | 0.1%
CC1CCCN(S(=O)(=O)c2ccc(N(C(=O)c3cnccn3)C(C(=O)NC3CCCCC3)c3cccs3)cc2)C1 (configuration not stated) | -0.1%
O=C(NC(c1ccc(Cl)cc1)c1cnccn1)C1CCN(Cc2ccc(Cl)cc2)CC1 (configuration not stated) | 0.1%
